The list is not random: actives were taken first. Their share in the collection is about 17%.
TDP1 cell noCPT – qHTS for Inhibitors of human tyrosyl-DNA phosphodiesterase 1 (TDP1): qHTS in cells in absence of CPT; DT40 Tdp1-/- hTDP1 cells, no CPT, ATP luminescence, 48 h; Potency, µM (titrated, usually from 46.2 µM), for inactives: at the top dose activity change, negative = growth inhibition, hits mostly inhibitors; 420,000 compounds, 15% hits; also: % is scaled to controls: 0 for no effect and ±100 for the full control effect; nearly all actives have a fitted effect of over 55% in size
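No-CPT arm: Tdp1-/-;hTDP1 DT40 cells (400/well) plus compounds, incubated ≥48 hr at 37 °C. Readout CellTiter-Glo luminescence.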
ClpP mod – qHTS Assay for Activators of ClpP; ATP-dependent Clp protease proteolytic subunit (Bacillus subtilis (strain 168)), P80244; purified B. subtilis ClpP, FRET peptide cleavage, 20 min; Potency, µM (titrated, usually from 57.5 µM), inactives show at the highest dose activity change, negative = active; 340,000 compounds, 1.9% hits; AID 651965, 2013; active = well fitted falling curve with a large enough effect; inconclusive = small, poorly fitted or top-dose-only effect; inactive = no such curve, though single readings can be large or run the other way; also: the source files actives as falling curves though it sought activators and does not explain the sign; nearly all actives have a fitted effect of over 65% in size
Target sequence (P80244 whole entry, looked up): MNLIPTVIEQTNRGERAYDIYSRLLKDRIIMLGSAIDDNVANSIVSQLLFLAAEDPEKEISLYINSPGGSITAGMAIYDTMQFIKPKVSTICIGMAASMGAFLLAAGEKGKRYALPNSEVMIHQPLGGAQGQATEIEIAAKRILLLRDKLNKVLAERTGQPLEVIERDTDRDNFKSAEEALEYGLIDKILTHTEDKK
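ClpP 10 microg/mL final, pH 8 Tris/KCl buffer with BSA, glycerol, Tween-20; compound pinned in; FRET-FV substrate; RT 20 min; Ex320/Em430; ΔFRET vs ADEP 5.8 microM, DMSO, no enzyme.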
TDP1 cell CPT – DT40-hTDP1 cell growth loss with CPT; chicken DT40 Tdp1-/-;hTDP1 cells + 20 nM CPT, ATP luminescence, 48 h; Potency, µM (doses to about 46.2 µM), inactives show at the top dose activity change, negative = growth inhibition, usual class: inhibitors; 420,000 compounds, 12% hits; also: % is scaled to controls: 0 for no effect and ±100 for the full control effect; nearly all actives have a fitted effect of over 55% in size
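Chicken DT40 Tdp1-/- cells stably complemented with human TDP1 were seeded at 400 cells/well in medium containing 20 nM camptothecin, exposed to pin-transferred compounds, and grown at 37 °C for at least 48 hr. Viability was read as ATP luminescence.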
TDP1 block – blocks human tyrosyl-DNA phosphodiesterase 1. Potency, µM (doses to about 130 µM), for inactives: top-dose activity change, negative = inhibition, hits mostly inhibitors. 350,000 compounds, 0.28% hits. AID 485290. recombinant TDP1, AlphaScreen DNA substrate cleavage. Q9NUW8; also: % is scaled to controls: 0 for no effect and ±100 for the full control effect; nearly all actives have a fitted effect of over 40% in size
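Signal: AlphaScreen proximity between streptavidin donor and anti-FITC acceptor beads on intact substrate. Reaction: Tdp1 1 nM, substrate 15 nM final, 5 min RT after 15 min compound preincubation.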
Active calls of the source: *; ? = inconclusive; · = no result shown; [ ] = remark or other dose. Unless noted, calls follow the shape of the dose curve; as a rule, active = well fitted curve in the direction sought with a large enough effect; inconclusive = small, poorly fitted or top-dose-only effect, or another doubt; inactive = no such curve, though single readings can be large; an effect the other way counts as inactive or inconclusive. Potency is read from the fitted curve at half-maximal effect.

SMILES	TDP1 cell noCPT	ClpP mod	TDP1 cell CPT	TDP1 block
COC(=O)c1cc(OC)c(OC)cc1NC(=O)CCCCCN1C(=O)CCC1=O	?	28µM*	?	1%
Cc1ccc(S(=O)(=O)Nc2ccc3c(c2)c(C(=O)OC(C)C)c(C)n3S(=O)(=O)c2ccc(C)cc2)cc1	?	-5%	?	·
CC(C)NC(=O)N(C)C[C@H]1Oc2cc(C#Cc3ccc(F)cc3)ccc2S(=O)(=O)N([C@H](C)CO)C[C@H]1C	?	-9%	23µM*	·
O=C(c1cc(COc2ccc3ncccc3c2)on1)N1CCC[C@H]1CO	8.2µM*	-11%	6.5µM*	9%[56.1 µM]
O=C(NC12CC3CC(CC(C3)C1)C2)C1CCCN1C(=O)Nc1ccccc1 (centres undefined)	-3%	·	0%	·
CCC(C)c1ccccc1N1CC(C(=O)N(C)CC(=O)Nc2cccc(F)c2)CC1=O (centres undefined)	-2%	·	-22%	1%
CCSc1nc2c([nH]c3ccccc32)c(=O)n1-c1ccc(OC)cc1	-22%	3%	-16%	5%
Cc1ccc(CC(=O)NCc2ccc(Cl)cc2)cc1	3.7µM*	-1%	4.6µM*	-7%
O=C(Nc1ccccc1)c1ccc(F)c(S(=O)(=O)N2CCOCC2)c1	-19%	-1%	-24%	2%
Cc1cc2c(C)c(C)c(=O)[nH]c2cc1N	-10%	9%	?	7%
COc1ccc([C@H]2C[C@H](O)[C@@H](n3cc(-c4ccc(F)cc4)nn3)CN2C(=O)C2CCCCC2)cc1	-2%	0%	7%	·
Cn1c(=O)c2sccc2n(Cc2cccc(Br)c2)c1=O	?	·	12µM*	·
N#Cc1c(Nc2ccccc2)s[nH]c1=O	8.2µM*	-5%	8.2µM*	·
CC(=O)Nc1ccc(Nc2nc(C)c([N+](=O)[O-])c(Nc3ccc(NC(C)=O)cc3)n2)cc1	6.5µM*	0%	?	8%
CCCCCCCCN1C(=O)[C@H](CC(=O)N2CCN(C(=O)OCC)CC2)C[C@@]2(C(=O)OC)CC(C)(C)CC=C12	13µM*	0%	13µM*	·
CCOc1ccc(NC(=O)Nc2ccccc2SC)cc1	23µM*	0%	?	0%
CCC(=O)N1CCN(c2nc3ccccc3s2)CC1	?	-4%	-20%	7%
Cc1cc(C(=O)N2CCc3ccccc3C2)c(C)o1	?	0%	16µM*	·
c1ccc(CNc2cccnc2)cc1	-26%	-14%	-6%	·
Cc1ccc(O)c(C(=O)C=Cc2ccccc2)c1	21µM*	-6%	?	·
CC1(C(=O)Nc2ccccc2Cc2ccccc2)CCN1Cc1ccccc1Cl (centres undefined)	23µM*	-7%	?	·
COc1ccc(/C=C(/C(=O)c2cccs2)N2C=CC=CC2=C(C#N)C#N)cc1	1.2µM*	-7%	1.2µM*	8%
COc1ccc(S(=O)(=O)NC(=O)C2(C)CCN2C(=O)Cc2ccccc2Cl)cc1 (centres undefined)	-1%	0%	-12%	·
COc1cccc(C(=O)/C=C/c2ccc(SC)cc2)c1	?	-2%	?	-2%
COc1ccc(CCNC(=O)COC(=O)CCC(=O)c2ccc(F)cc2)cc1OC	-1%	32µM*	0%	1%
SMILES	TDP1 cell noCPT	ClpP mod	TDP1 cell CPT	TDP1 block
Cn1c(SCc2nc3ccccc3[nH]2)nnc1-c1cnccn1	1%	-2%	-1%	10%
COc1ccc(-c2c[n+](CC(=O)N3c4ccccc4Sc4ccccc43)c3n2CCC3)cc1	2.1µM*	-1%	2.3µM*	5%
COc1ccc(CNc2ncnc3onc(C)c23)cc1	13µM*	1%	16µM*	1%
CCCCCCCCN1C(=O)[C@H](CC(=O)NCCC(C)C)C[C@@]2(C(=O)OC)CCCCC=C12	16µM*	3%	?	·
O=C(CCC(=O)Nc1ccccc1Cl)NNC(=O)c1ccco1	-5%	0%	9%	3%
CCOC(=O)C(C)Sc1nc(N2CCOCC2)c2c(c1C#N)CC(C)(C)OC2 (centres undefined)	?	·	0%	·
O=C(Nc1nnc(COc2ccc(Cl)cc2)s1)c1ccc([N+](=O)[O-])cc1	-4%	-1%	-3%	-5%
C[C@@H]1CN([C@@H](C)CO)S(=O)(=O)c2ccc(Br)cc2O[C@H]1CN(C)C(=O)Nc1ccc2c(c1)OCO2	?	-1%	?	·
CC1COc2ccccc2N1C(=O)c1ccccc1Cl (centres undefined)	?	·	-3%	·
CSc1ccc(/C=C(\C#N)C(=O)Nc2cccc(C)c2)cc1	-12%	1%	-19%	-3%
COc1ccc2c(CC(=O)Nc3ncc(C)s3)coc2c1	?	·	-29%	-2%
CC(C)(C)c1ccc(OCC(O)CN2CCOCC2)cc1 (centres undefined)	?	1%	-11%	·
O=C1c2oc3ccc(Cl)cc3c(=O)c2C(c2cccc(Br)c2)N1CCO (centres undefined)	?	1%	26µM*	3%
Cc1sc2c(c1C)c(=O)n(CCc1ccccc1)c(=O)n2Cc1ccccc1Cl	-5%	1%	-4%	0%
COc1cc(C(=O)N/N=C/c2sc(N3CCOCC3)nc2-c2ccccc2)cc(OC)c1OC	-29%	·	-8%	4%
CCOc1ccc2oc(=O)cc(CN3CCN(Cc4ccccc4)CC3)c2c1	23µM*	-12%	?	·
CC(C)(C)OC(=O)[C@H](Cc1ccccc1)NC(=O)c1[nH]cnc1C(=O)N[C@@H](Cc1ccccc1)C(=O)OCc1ccccc1	23µM*	0%	16µM*	·
COc1ccc(Br)cc1Cn1nnc(C(=O)Nc2ccc3c(c2)OCCO3)c1N	26µM*	-2%	?	-2%
